13 molecules from PubChem BioAssay (NCATS) can be followed below.

The structures appear in SMILES notation. Inconclusive results are not listed. Active and inactive are the calls of the source. Calls follow the shape of the dose curve; as a rule, active = well fitted inhibition curve with a large enough effect; inconclusive = small, poorly fitted or top-dose-only effect; inactive = flat fitted curve, though single readings scatter.

In the assay the test system is HACAT. The assay can be described thus: qHTS assay to identify novel small-molecules to repurpose for Merkel cell carcinoma treatment (AID 1296009). Also: nearly all actives have a fitted effect of over 60% in size. Conditions: MCC and control cell lines, CellTiter-Glo viability, 72 h; at 44.8 µM (top of the series) unless noted. In a few lines:
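72 hr, 37 degree celsius; NPC 8-pt / MIPE 11-pt dose response; compound pinned in DMSO; CellTiter-Glo, 10 min RT, luminescence; normalized to no-cell and DMSO controls.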
For `CCc1cc2cc(OC)c(OC)cc2c(Cc2ccccc2)n1`, the call was inactive.

For `Nc1cccc2c(N)cccc12`, the outcome was “inactive [at 92 µM]”.

Take `CC1CCCCN1CCCOC(=O)c1ccc(OC2CCCCC2)cc1` (stereo not drawn): the outcome was inactive.

Regarding `Cc1nc(C2CCCCC2)c(-c2ccc(S(N)(=O)=O)c(F)c2)o1`, the result was inactive.

`C/C=C(/C(=C/C)c1ccc(OC(C)=O)cc1)c1ccc(OC(C)=O)cc1`: the molecule was classed as inactive.

As for `CC(C)Cc1ccc(C(C)C(=O)OCc2ccccn2)cc1` (stereo not drawn), the result was inactive.

Turning to `CCOC(=O)c1cc(=O)c2c(OCC(COc3cccc4oc(C(=O)OCC)cc(=O)c34)OC(=O)[C@@H](N)CCCCN)cccc2o1`, the molecule was called inactive.

For `COc1ccc2nc(SCc3ncc(C)c(OC)c3C)[nH]c2c1`, the result was inactive.

Take `Cc1ccc(CCn2c3c(c4cc(Cl)ccc42)CN(C)CC3)cn1`: the outcome was inactive.

Turning to `COC(=O)C1=C(C)NC(C)=C(C(=O)OCCc2ccc(N3CCN(C(c4ccccc4)c4ccccc4)CC3)cc2)C1c1cccc([N+](=O)[O-])c1` (stereo not drawn), the molecule was called inactive.

For `O=C1Nc2cc(Cl)ccc2Oc2ccccc21`, the call was inactive.

Turning to `N#CSCC(=O)O`, the call was inactive.

Consider `O=C(OCCN1CCOCC1)c1cccnc1Nc1cccc(C(F)(F)F)c1`, for which the molecule was classed as inactive.
